# Measured values taken from PubChem BioAssay (Tox21).
# Inconclusive results are not listed. A call without a number means that no potency is given here. The source made the active and inactive calls. Calls come from the whole dose curve.
# Target: Beta-2 adrenergic receptor (Homo sapiens) (UniProt P07550)
# Assay: Adrenergic beta2 receptor (ADRB2) small molecule agonists, cell-based qHTS assay (AID 1963593)
# How it was run: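 CHO cells stably over-expressing ADRB2 were plated overnight at 37C, then dosed with compounds plus a stimulation mix containing 100uM IBMX and 25uM Ro-20-1724 for 0.5hr at room temperature. cAMP was measured by HTRF competition, 1hr.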
# Potency is the fitted concentration of half-maximal effect.
# Sequence of Beta-2 adrenergic receptor (Homo sapiens) (P07550 whole entry, looked up): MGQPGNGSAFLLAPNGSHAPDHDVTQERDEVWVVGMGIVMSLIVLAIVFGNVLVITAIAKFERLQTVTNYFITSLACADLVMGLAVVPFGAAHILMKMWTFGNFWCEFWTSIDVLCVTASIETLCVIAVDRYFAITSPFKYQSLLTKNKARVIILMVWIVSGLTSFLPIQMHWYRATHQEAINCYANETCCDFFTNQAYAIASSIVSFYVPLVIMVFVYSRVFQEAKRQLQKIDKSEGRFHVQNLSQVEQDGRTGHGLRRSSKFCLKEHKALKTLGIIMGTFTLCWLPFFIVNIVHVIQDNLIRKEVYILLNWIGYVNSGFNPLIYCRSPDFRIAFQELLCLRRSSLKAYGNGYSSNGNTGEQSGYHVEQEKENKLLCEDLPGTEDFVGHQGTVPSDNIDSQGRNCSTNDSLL
row,SMILES,Potency
1,[Cl][Sb]([Cl])[Cl],inactive
2,CN/C(=N\[N+](=O)[O-])NCc1cnc(Cl)s1,inactive
3,Brc1cccc(-c2ccccc2)c1,inactive
4,C1CCC(C2CCCCC2)CC1,inactive
5,COCc1cnc(C2=NC(C)(C(C)C)C(=O)N2)c(C(=O)O)c1 (configuration not stated),inactive
6,Nc1c(Cl)c(F)nc(OCC(=O)O)c1Cl,inactive
7,CCOP(=O)(OCC)Oc1cc(C)nc(C(C)C)n1,inactive
8,Cc1c([N+](=O)[O-])c(C)c([N+](=O)[O-])c(C(C)(C)C)c1[N+](=O)[O-],inactive
9,CCC(=O)C(CCN(C)C)(c1ccccc1)c1ccccc1,inactive
10,COP(=O)(OC)O/C(C)=C/C(=O)N(C)C,inactive
11,N#CCCSCCC#N,inactive
12,CNP(=O)(OC)Oc1ccc(C(C)(C)C)cc1Cl (configuration not stated),inactive
13,CCN(CC)c1c([N+](=O)[O-])cc(C(F)(F)F)c(N)c1[N+](=O)[O-],inactive
14,c1ccc2c(c1)[nH]c1cnccc12,inactive
15,CCCC[N+]1(C)[C@@H]2CC(OC(=O)[C@H](CO)c3ccccc3)C[C@H]1[C@@H]1O[C@@H]12 (some centres not stated),inactive
16,CCCSC(=O)N(CCC)CCC,inactive
17,ClCc1cccc(Cl)c1,inactive
18,CC(C)(C)NC[C@H](O)c1ccc(O)cc1Cl,6 nM (active)
19,ClCC(Cl)Cl,inactive
20,CCN(CC)CCc1c[nH]c2ccccc12,inactive
21,CC(C)[N+](=O)[O-],inactive
22,O=C1OC(CCN2CCCCC2)OC1(c1ccccc1)c1ccccc1 (configuration not stated),inactive
23,CCC[N+](CCC)(CCC)CCC,inactive
24,CCCCOC(C)=O,inactive

row,SMILES,Potency
1,CO/C=C(/C(=O)OC)c1ccccc1COc1cccc(C(F)(F)F)n1,inactive
2,CC(=O)[C@H]1CC[C@H]2[C@@H]3CC[C@H]4C[C@H](O)CC[C@]4(C)[C@H]3C(=O)C[C@]12C,inactive
3,O=C(NC(=O)c1cc(F)c(F)cc1Cl)Nc1cc(F)ccc1N1CCC(C(=O)O)CC1,inactive
4,O=S(=O)(C(Cl)(Cl)Cl)C(Cl)(Cl)Cl,inactive
5,[CH3][Hg][Cl],inactive
6,COP(=S)(OC)Oc1c(Cl)cc(C)cc1Cl,inactive
7,CN=CNc1ccc(C)cc1C,inactive
8,CC(C)[C@H](C(=O)OC(C#N)c1cccc(Oc2ccccc2)c1)c1ccc(OC(F)F)cc1 (some centres not stated),inactive
9,O=C(O)c1cc(I)cc(I)c1I,inactive
10,COc1c2c(cc3c1OCO3)CCN(C)C2,inactive
11,CNC(=O)CSP(=O)(OC)OC,inactive
12,Nc1cc2c3c(c1)C(c1ccccc1)=N[C@@H](NC(=O)c1cccnc1)C(=O)N3CC2,inactive
13,COc1nn(C(=O)NS(=O)(=O)c2ccccc2OC(F)(F)F)c(=O)n1C,inactive
14,CC(C)COP(=O)(OCC(C)C)OCC(C)C,inactive
15,c1coc(-c2nc3ccccc3[nH]2)c1,inactive
16,CCCN(CC)CC1COC2(CCC(C(C)(C)C)CC2)O1 (configuration not stated),inactive
17,CCCN1CCC[C@@H]2Cc3nc(N)ncc3C[C@H]21,inactive
18,c1csc(-c2ccc(-c3cccs3)s2)c1,inactive
19,O=C(O)c1c(Cl)ccc2cc(Cl)cnc12,inactive
20,CCC(Cl)CCl (configuration not stated),inactive
21,CN(C)CCc1c[nH]c2ccccc12,inactive
22,Clc1ccc(C(Cl)(Cl)Cl)cc1Cl,inactive
23,CCCCCC[N+](=O)[O-],inactive
